Data: the supplement of paper PMC6992640
± gives the standard deviation of the averaged measurements.

How the values were obtained:
Assay in all cases: cell viability (% of vehicle); higher = less cytotoxic
Settings in all cases: 10 µM; 72 h
HCI01 = test system: HCI01 (cells of a triple-negative basal-like breast cancer xenograft)
HCI03 = test system: HCI03 (cells of an ER-positive luminal breast cancer xenograft)
HCI09 = test system: HCI09 (cells of a triple-negative luminal androgen receptor type breast cancer xenograft)
HCI13 = test system: HCI13 (cells of an ER-positive luminal breast cancer xenograft)
HCI16 = test system: HCI16 (cells of a triple-negative basal-like breast cancer xenograft)
UCD52 = test system: UCD52 (cells of a triple-negative basal-like breast cancer xenograft)
WHIM2 = test system: WHIM2 (cells of a triple-negative basal-like breast cancer xenograft)
WHIM30 = test system: WHIM30 (cells of a triple-negative basal-like breast cancer xenograft)
HCI11 = test system: HCI11 (cells of an ER-positive luminal breast cancer xenograft)
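Note: PDX cells carrying CMV promoter-driven luciferase, viability read as total photon flux per second by IVIS imaging following D-luciferin, vehicle control 0.1% DMSO.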

| SMILES | cell viability (HCI01) | cell viability (HCI03) | cell viability (HCI09) | cell viability (HCI13) | cell viability (HCI16) | cell viability (UCD52) | cell viability (WHIM2) | cell viability (WHIM30) | cell viability (HCI11) |
| --- | --- | --- | --- | --- | --- | --- | --- | --- | --- |
| CCc1c2c(nc3ccc(OC(=O)N4CCC(N5CCCCC5)CC4)cc13)-c1cc3c(c(=O)n1C2)COC(=O)C3(O)CC (centres undefined) [Irinotecan] | 110 ± 6 | 133 | 174 ± 80 | 121 ± 2.2 | 140 | 107 ± 6.1 | 67.4 ± 6.7 | 113 ± 8.8 |  |
| CC(C)n1c(C=CC(O)CC(O)CC(=O)[O-])c(-c2ccc(F)cc2)c2ccccc21.[Na+] (centres undefined) [Fluvastatin Sodium] | 91.3 ± 15 | 135 | 61.2 ± 11 |  | 135 | 54.9 ± 4.7 | 59.6 ± 0.62 | 113 ± 11 |  |
| O=C(O)CC(O)CC(O)C=Cc1c(C2CC2)nc2ccccc2c1-c1ccc(F)cc1 (centres undefined) [Pitavastatin] | 119 ± 18 | 125 | 102 ± 19 |  | 171 | 74.9 ± 9.2 | 93.6 ± 47 | 92.2 ± 11 |  |
| C#CC1(O)CCC2C3CCc4cc(O)ccc4C3CCC21C (centres undefined) [Ethinyl Estradiol] | 107 ± 7.8 | 119 | 103 ± 15 |  | 93.3 | 84 ± 3.5 | 107 ± 25 | 109 ± 21 | 102 |
| COCCCOc1ccnc(C[S+]([O-])c2nc3ccccc3[nH]2)c1C (centres undefined) [Rabeprazole sodium] | 167 ± 75 | 197 | 82.4 ± 28 |  |  | 178 ± 5.8 | 135 ± 15 |  | 115 |
| CC1CC2C3CCC4=CC(=O)C=CC4(C)C3(F)C(O)CC2(C)C1(O)C(=O)CO (centres undefined) [Betamethasone] | 130 ± 41 | 177 | 145 ± 32 |  |  | 183 ± 2.4 | 130 ± 27 | 184 ± 37 | 175 |
| CCCC(=O)OC1(C(=O)COC(C)=O)CCC2C3CC(F)C4=CC(=O)C=CC4(C)C3(F)C(O)CC21C (centres undefined) [Difluprednate] | 110 ± 13 | 137 | 134 ± 37 |  |  | 177 ± 21 | 128 ± 7.3 | 175 ± 11 | 116 |
| CC(=O)OCC(=O)C1(O)CCC2C3CCC4=CC(=O)C=CC4(C)C3C(O)CC21C (centres undefined) [Prednisolone Acetate] | 119 ± 47 | 185 | 134 ± 37 |  |  | 152.4 ± 0.65 | 97.2 ± 1.2 | 182 ± 22 | 123 |
| CC1(C)O[C@@H]2C[C@H]3[C@@H]4CCC5=CC(=O)C=C[C@]5(C)[C@H]4[C@@H](O)C[C@]3(C)[C@]2(C(=O)CO)O1 [Desonide] | 84.8 ± 63 | 176 | 117 ± 43 |  |  | 144 ± 8.6 | 96.1 ± 15 | 127 ± 17 | 125 |
| Nc1nc2[nH][nH]nc-2c(=O)n1 [Azaguanine-8] | 158 ± 48 | 146 | 137 ± 21 | 150 ± 9.1 |  | 102 ± 55 | 96.01 ± 0.31 | 119 ± 14 |  |
| CC(=O)OCC(=O)[C@@]12OC(C)(C)O[C@@H]1C[C@H]1[C@@H]3C[C@H](F)C4=CC(=O)C=C[C@]4(C)[C@@]3(F)[C@@H](O)C[C@@]12C [Fluocinonide] | 75.9 ± 53 | 179 | 127 ± 39 |  |  | 156 ± 2.6 | 94.6 ± 31 | 175.6 ± 0.94 | 129 |
| CC1CC2C3CC(F)C4=CC(=O)C=CC4(C)C3(F)C(O)CC2(C)C1(O)C(=O)CO (centres undefined) [Flumethasone] | 144 ± 49 | 180 | 140 ± 56 |  |  | 166 ± 22 | 93.2 ± 12 | 163 ± 5.2 | 145 |
| CCC(=O)OC1(C(=O)CCl)C(C)CC2C3CC(F)C4=CC(=O)C=CC4(C)C3(F)C(O)CC21C (centres undefined) [Halobetasol Propionate] | 159 ± 6.9 | 152 | 133 ± 96 |  |  | 191 ± 18 | 113 ± 9.6 |  | 133 |
| CCCCC(=O)OC1(C(=O)CO)C(C)CC2C3CCC4=CC(=O)C=CC4(C)C3(F)C(O)CC21C (centres undefined) [Betamethasone Valerate] | 120 ± 12 | 169 | 148 ± 34 |  |  | 161 ± 9.9 | 88.9 ± 29 | 194 ± 17 | 124 |
| CC(C)c1c(C(=O)Nc2ccccc2)c(-c2ccccc2)c(-c2ccc(F)cc2)n1CCC(O)CC(O)CC(=O)[O-].CC(C)c1c(C(=O)Nc2ccccc2)c(-c2ccccc2)c(-c2ccc(F)cc2)n1CCC(O)CC(O)CC(=O)[O-].[Ca+2] (centres undefined) [Atorvastatin Calcium] | 89.2 ± 4.2 | 138 | 89.2 ± 26 | 95.72 ± 0.31 | 140 | 47.7 ± 2.3 | 43.7 ± 10 | 158 ± 5.3 |  |
| CCN(CC)CC#CCOC(=O)C(O)(c1ccccc1)C1CCCCC1.Cl (centres undefined) [Oxybutynin chloride] | 175 ± 51 | 170 | 139 ± 59 |  | 178 | 109 ± 10 | 166 ± 20 | 85.9 ± 14 | 140 |
| O=C([O-])CC(O)CC(O)C=Cc1c(C2CC2)nc2ccccc2c1-c1ccc(F)cc1.O=C([O-])CC(O)CC(O)C=Cc1c(C2CC2)nc2ccccc2c1-c1ccc(F)cc1.[Ca+2] (centres undefined) [Pitavastatin Calcium] | 83.9 ± 10 | 78.4 | 53.9 ± 27 | 148 ± 27 | 113 | 50.2 ± 1.3 | 67.8 ± 23 | 93.3 ± 4.9 |  |
| CC12CCC(=O)C=C1CCC1C2C(O)CC2(C)C1CCC2(O)C(=O)CO (centres undefined) [Hydrocortisone] | 103 ± 13 | 126 | 132 ± 57 |  |  | 124 ± 4.5 | 95.6 ± 4.8 | 198 ± 13 | 113 |
| CCC(=O)OCC(=O)C1(OC(=O)CC)C(C)CC2C3CCC4=CC(=O)C=CC4(C)C3(F)C(O)CC21C (centres undefined) [Betamethasone Dipropionate] | 126 ± 23 | 138 | 150 ± 25 |  |  | 147 ± 14 | 92.3 ± 26 |  | 136 |
| Cc1ccc(C)c(OCCCC(C)(C)C(=O)O)c1 [Gemfibrozil] | 99.9 ± 25 | 118 | 131 ± 54 |  |  | 124 ± 17 | 98.3 ± 12 |  | 112 |
| C#C[C@]1(O)CC[C@H]2[C@@H]3CCC4=CC(=O)CC[C@@H]4[C@H]3C(=C)C[C@@]21CC [Etonogestrel] | 109 ± 47 | 135 | 102 ± 13 |  | 145 | 116 ± 14 | 112 ± 30 | 146 ± 16 | 86.3 |
